# Assay outcomes: PubChem, several laboratories
# Only some compounds are listed: those with a hit (about 1.7% of all), similar ones and a draw of the others.
# TLR9-MyD88 inh – blocks human TLR9 binding to MyD88 | Q9NR96+Q99836 | CHO BLA complementation TLR9-MyD88, CCF4 FRET ratio | inhibition, % at 4.98 µM | hit rate 0.21% among 340,000 | AID 504734;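 active = inhibition above the mean over all tested compounds plus 3 SD, cut at about 21% in these data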;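 also: 0% = DMSO only wells and 100% = clavulanate BLA inhibitor control wells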
# TLR4-MyD88 BLA – TLR4-MyD88 interaction inhibition in cells. O00206+Q99836. HeLa CL3-4 TLR4/MyD88 BLA complementation, FRET ratio. inhibition, % at 8.4 µM. hit rate 0.18% among 200,000; in the data active = inhibition above about 25%;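 also: 0% = vehicle and 100% = reference inhibitor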
# Myeloid diff 2 – promotes myeloid progenitor differentiation | ER-HoxA9 myeloid progenitors, lysozyme-GFP differentiation, flow cytometry | calls only at 10 µM | hit rate 1% among 360,000 | AID 624256;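 active = normalized GFP-positive differentiation at or above the plate's own cutoff, the solvent-only control mean plus 3 SD; inconclusive = no clear call, values can overlap the other calls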;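 also: cells exposed to compound for four days before flow analysis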
# ABCB6 inh 2 – blocks the human ABCB6 transporter. Q9NP58. K562-ABCB6 porphyrin accumulation, flow cytometry, 1 h; hits give low values. fluorescence ratio to DMSO, % at 10 µM. hit rate 0.19% among 360,000;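 active = fluorescence ratio to DMSO below 75%, the collection mean minus 3 SD; inconclusive = too few cells collected in the well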;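 also: signal is porphyrin accumulated inside mitochondria; 100% equals median channel fluorescence of DMSO control wells; lower ratio means ABCB6 inhibition with less porphyrin fluorescence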
# NOD2-RIPK2 inh – inhibitors of human NOD2-RIPK2 interaction | O43353 | CHO BLA complementation NOD2-RIPK2, CCF4 ratio | inhibition, % at 4.98 µM | hit rate 0.38% among 360,000; in the data active = inhibition above about 21%;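 also: 0% = vehicle only and 100% = reference blocker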
# An asterisk follows results filed as active; i = inactive; u = inconclusive; x = no result shown; + = active, no number.
SMILES,TLR9-MyD88 inh,TLR4-MyD88 BLA,Myeloid diff 2,ABCB6 inh 2,NOD2-RIPK2 inh
CN(C)C(=O)c1ccc(NC(=O)c2sccc2-c2ccccc2)cc1,-4.2,x,i,101.0,-9.7
COCCCN1C(=O)C(=O)/C(=C(/O)c2ccc(S(=O)(=O)N3CCCCC3)cc2)C1c1ccc(O)cc1 (centres undefined),-2.8,x,i,99.0,0.5
COC(=O)c1ccc(NC(=O)Nc2ccccc2F)cc1,0.3,9.0,i,98.0,0.2
O=C(CCn1cccn1)N1CCCC(Nc2ccc(F)c(F)c2)C1 (centres undefined),-6.8,x,i,98.0,-1.2
COc1cccc2c(C)nc(Nc3nc(CSc4nnc(C)s4)cc(=O)[nH]3)nc12,-3.3,-1.6,+,93.0,-2.4
O=C(NCc1ccc2c(c1)OCO2)C1CCCN(S(=O)(=O)c2cccc3cccnc23)C1 (centres undefined),6.9,-5.0,+,107.0,-9.4
COc1ccc(C(=O)Nc2cccc(NC(C)=O)c2)cc1OC,2.6,-11.0,+,343.0,-6.0
Cc1cc(/C=C2\SC(=S)NC2=O)c(C)n1-c1ccc(O)cc1,-8.7,x,i,102.0,5.0
CCCN(CCC)CCNC(=O)c1cc2c(-c3ccc(Cl)cc3)nn(C)c2s1,2.6,x,u,94.0,1.3
CC1OC(CC(=O)O)CC2=C1C(=O)c1c(O)cccc1C2=O (centres undefined),0.3,x,x,85.0,78.0*
CC(=O)N1CCCc2ccc(NS(=O)(=O)c3ccc(C)c(C)c3)cc21,-4.6,x,+,93.0,1.8
Cc1nc(SCC(=O)NCC2CCCO2)c2c3c(sc2n1)CCC3 (centres undefined),-1.9,x,i,92.0,5.4
CCCn1cc(CN2CCC(n3nccc3NC(=O)C(OC)c3ccccc3)CC2)c(C)n1 (centres undefined),-4.0,x,i,98.0,9.6
COc1ccccc1C(=O)Nc1ccnn1C1CCN(C/C=C/c2ccc(F)cc2)CC1,-17.3,x,+,102.0,-9.3
CCc1ccc(N2CC(C(=O)NC3CCCCC3C)CC2=O)cc1 (centres undefined),-3.6,x,i,92.0,-1.9
COc1ccc(Br)c(C(=O)OCC(=O)NC2CCCCCCC2)c1,5.2,x,i,100.0,-3.4
CCCCN(CC)CCNC(=O)c1cc2cc3ccc(Cl)cc3nc2o1,-2.0,x,+,i,-5.3
CCCOc1ccc(OC(=O)Cc2ccc(OC)c(S(=O)(=O)N3CCOCC3)c2)cc1,3.1,x,+,90.0,-5.9
Cc1c(C)c2ccc(O[C@@H]3O[C@H](CO)[C@H](O)[C@H](O)[C@H]3O)cc2oc1=O,6.4,x,+,135.0,6.2
CCc1oc(C(=O)OC)cc1CSC(=N)N,-2.7,x,i,100.0,5.8
CC1CCc2cccc3c2N1c1cc(C#N)c(C#N)cc1O3 (centres undefined),1.7,8.6,+,149.0,-2.9
C[C@@H]1CN([C@@H](C)CO)C(=O)c2cc(NC(=O)CCC(F)(F)F)ccc2O[C@H]1CN(C)S(=O)(=O)c1ccc(Cl)cc1,-2.6,x,i,99.0,-7.5
COc1ccc(NC(=O)Cn2nnc(-c3ccccc3NC(=O)c3ccco3)n2)cc1,1.7,-23.3,+,99.0,-3.3
Cn1nc2c(c1C(=O)N1CCCC(C(=O)c3cc(F)ccc3F)C1)CCCC2 (centres undefined),4.0,-3.5,i,102.0,-15.8
Cc1oc(-c2ccc(Cl)cc2)nc1CN1CCC(C(=O)N2CCc3ccccc3C2)CC1,-7.3,-2.0,+,94.0,-5.2
SMILES,TLR9-MyD88 inh,TLR4-MyD88 BLA,Myeloid diff 2,ABCB6 inh 2,NOD2-RIPK2 inh
CC1(C(=O)NS(=O)(=O)c2cccs2)CCN1C(=O)C1CC1 (centres undefined),x,x,i,97.0,-2.5
C=CCSc1nnc(N2C(=O)C(O)=C(C(=O)c3ccco3)C2c2ccccc2F)s1 (centres undefined),-3.4,x,+,111.0,-3.7
C=CCc1cc(Cl)ccc1OCCn1ccnc1,5.6,x,+,129.0,10.4
CCCCC(=O)N(C)c1c(C)nc2ccc(C(=O)N3CCN(S(=O)(=O)CC)CC3)cn12,x,x,i,99.0,-8.4
CN1C(=O)/C(=C/c2ccc(O)c([N+](=O)[O-])c2)NC1=S,3.5,16.1,i,91.0,-8.5
O=C(Nc1nc2nccc(-c3ccccc3)n2n1)C(Cl)(Cl)Cl,11.2,-5.4,i,96.0,-1.9
O=C(NCCNC(=O)c1ccco1)c1ccc(Cl)c(Cl)c1,-9.4,x,i,107.0,-6.6
Cc1nc(-c2ccc(F)cc2)c(CC(=O)N2CCN(S(=O)(=O)c3cccc([N+](=O)[O-])c3)CC2)s1,3.8,x,+,226.0,3.3
CCN1C(c2ccccc2)=C(c2ccccc2)S/C1=C/C=C1\SC(=S)N(C)C1=O,-3.6,-2.9,+,190.0,-5.6
Cc1nc(Cc2nnc(SCC(=O)N3CCN(c4ccc(F)cc4)CC3)o2)cs1,2.6,x,i,96.0,0.9
Oc1ccc(/C=N/Nc2ccnc3cc(Cl)ccc23)c(O)c1,9.2,x,+,114.0,10.0
CC(C)(C)C(=O)NCc1ccc(C(=O)CSc2nnc3n2CCCCC3)s1,0.3,x,i,98.0,-2.5
CCN(C[C@H]1N[C@@](Cc2ccccc2)(C(=O)OC)[C@H]2C(=O)N(Cc3ccccc3)C(=O)[C@@H]12)C(=O)COc1ccccc1,-10.0,x,i,98.0,8.5
COc1cccc(OCc2cc(C(=O)N3CCN(C(C)=O)CC3)no2)c1,2.1,x,i,99.0,-5.4
Cc1oc(-c2ccc(Cl)cc2)nc1CN1CCC(C(=O)N2CCN(Cc3ccccc3)CC2)CC1,3.0,-9.6,u,106.0,7.1
CCOC(=O)c1cn(-c2ccc([N+](=O)[O-])cc2)c2cc(Cl)c([N+](=O)[O-])cc2c1=O,-2.6,-6.0,+,98.0,-0.1
CCOC(=O)c1ccc(Nc2nc(=O)c3cccnc3s2)cc1,0.5,5.3,i,100.0,-10.9
N#C/C(=C\c1ccc(N2CCOCC2)o1)C(=O)Nc1ccc(O)cc1,x,-10.3,+,104.0,-7.2
Cc1cc(/C=C2\SC(=S)NC2=O)c(C)n1C,-10.2,8.6,+,103.0,-4.3
Cn1nc(C(=O)NNC(=O)CCc2ccccc2Cl)c2ccccc2c1=O,6.8,x,+,99.0,1.2
Cc1cccc([C@@H]2[C@@H]3C(=O)N(Cc4ccccc4)C(=O)[C@@H]3[C@]3(Cc4ccc(Cl)cc4)C(=O)N(c4cccc(Br)c4)C(=O)N23)c1,-1.4,x,+,103.0,0.1
COc1ccc(-c2cn3cc(C(F)(F)F)cc(Cl)c3n2)cc1,9.3,6.6,+,101.0,-3.0
CCc1ccc(NC(=O)CSc2nc(=O)n(CCN(C)C)c3c2CCCC3)cc1,-1.2,x,i,99.0,-1.2
O=C(Nc1ccccc1C(=O)Nc1ccncc1)c1cccc([N+](=O)[O-])c1,-4.1,x,i,97.0,2.0
O=C(O)c1cccc(NC(=O)c2ccccc2NC(=O)c2cccc([N+](=O)[O-])c2)c1,4.0,x,+,334.0,-12.8
Cn1c(COc2ccc(Cl)cc2)nnc1SCC(=O)NC1CCCC1,13.3,x,i,101.0,7.5
Oc1ccc(Br)cc1C=Nc1ccc2c3c(cccc13)CC2,7.6,-2.6,+,113.0,8.8
